This is part of a sample that, as a whole, favours compounds with a hit. Of some 83,000 tested, about 20% had one in any assay.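 For each line, cells grew in 96-well plates with the test compound present at a single concentration for 48 hours.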 Unmarked numbers belong to inactive results. Active and inactive are the calls of the source. How the source made its calls: active means growth percent below 10; inactive means the rest.

What all share (assay): NCI-60 one-dose screen, 48 h (100 = growth as untreated, 0 = no growth, -100 = all killed)
The test system of assay [1] is HCT-15 colon. The settings on record: 10 µM unless noted.
The test system of assay [2] is HT29 colon. The settings on record: 10 µM unless noted.
In assay [3] the test system is SNB-75 CNS. The settings on record: 10 µM unless noted.
In assay [4] the test system is SNB-19 CNS. The settings on record: 10 µM unless noted.
For assay [5], the system named is U251 CNS. The settings on record: 10 µM unless noted.
Assay [6] relates to PC-3 prostate. The settings on record: 10 µM unless noted.
In assay [7] the test system is SK-MEL-5 melanoma. The settings on record: 10 µM unless noted.
The subject of assay [8] is LOX IMVI melanoma. The settings on record: 10 µM unless noted.
For assay [9], the system named is SK-MEL-28 melanoma. The settings on record: 10 µM unless noted.
The subject of assay [10] is EKVX NSCLC. The settings on record: 10 µM unless noted.
Assay [11] has as its system SN12C renal. The settings on record: 10 µM unless noted.
The test system of assay [12] is UO-31 renal. The settings on record: 10 µM unless noted.
Assay [13] relates to TK-10 renal. The settings on record: 10 µM unless noted.
Assay [14] relates to ACHN renal. The settings on record: 10 µM unless noted.
Assay [15] has as its system CAKI-1 renal. The settings on record: 10 µM.
Assay [16] deals with CCRF-CEM leukemia. The settings on record: 10 µM unless noted.
The test system of assay [17] is MOLT-4 leukemia. The settings on record: 10 µM unless noted.
The subject of assay [18] is UACC-62 melanoma. The settings on record: 10 µM unless noted.
Assay [19] relates to SK-MEL-2 melanoma. The settings on record: 10 µM unless noted.
Assay [20] deals with A498 renal. The settings on record: 10 µM unless noted.

For the compound `O=C1Nc2cc(OC(F)(F)F)ccc2Oc2ccc(-c3ccnc(N4CCNCC4)c3)cc21`, the growth in assay [1] was -51.4% (active); in assay [2] it was -72.7% (active); in assay [3] it was -5.02% (active); in assay [4], 27.2%; in assay [5], -78.6% (active); in assay [6], 13.8%. The growth is -85.3% (active) in assay [7]; -85.8% (active) in assay [8]; -80.9% (active) in [9]; 41.2% in assay [10]; -26.9% (active) in [11]; 1.72% (active) in assay [12]. Besides, the growth in [13] is 27.8%; in [14], 2.57% (active); in assay [15] it was -36.1% (active); in assay [16] it was -6.19% (active); in [17], -0.166% (active).

As to `CC1CCc2c(sc3nc(SCC(=O)N/N=C/c4ccc(Cl)cc4)n(-c4ccccc4)c(=O)c23)C1` (stereo not given), the growth is 96.3% in [1]; 107% in [2]; 98.5% in assay [3]; 81.6% in assay [4]; 93.9% in assay [5]; 104% in [7]. Moreover, the growth in [18] is 92.8%; in [8], 84.1%; in assay [10] it was 103%; in assay [11], 95.6%; in [12] it was 94.2%; in assay [13], 114%. Also, the growth in assay [14] was 81.1%; in assay [15], 75.1%; in assay [16] it was 109%; in assay [17], 110%.

Turning to `O=C(CCCCCCN1CC(=O)N2[C@@H](c3ccccc3)c3[nH]c4ccccc4c3C[C@H]2C1=O)NO`, the growth in [1] was 91.4%; in [2] it was 41.9%; in assay [4] it was 67.1%; in assay [5], 51.7%; in assay [6] it was 59.6%; in assay [7], 41.7%. For the same compound, the growth in assay [18] is 18.8%; in [8], 30.8%; in [9] it was 47%; in assay [19] it was 68.4%; in assay [10], 84.3%; in [11] it was 78.4%. The growth is 57.1% in [12]; 69.4% in assay [13]; 87.3% in assay [14]; 65.5% in assay [15]; 87.1% in [20]; 24.5% in assay [16]. Further, in assay [17], the growth was 20.9%.

Consider `CC(=O)NC(C)(C)C(=O)N1CCC[C@H]1C(=O)NC(C)(C)C(=O)N[C@@H](C)C(=O)NC(C)(C)C(=O)N[C@@H](C)C(=O)N[C@@H](CCC(N)=O)C(=O)NC(C)(C)C(=O)N[C@H](C(=O)NC(C)(C)C(=O)NCC(=O)N[C@@H](CC(C)C)C(=O)NC(C)(C)C(=O)N1CCC[C@H]1C(=O)N[C@H](C(=O)NC(C)(C)C(=O)NC(C)(C)C(=O)N[C@@H](CCC(N)=O)C(=O)N[C@@H](CCC(N)=O)C(=O)N[C@H](CO)Cc1ccccc1)C(C)C)C(C)C`, for which the growth is 101% [4.25 µM] in assay [1]; 71% [4.25 µM] in [2]; 33.4% [4.25 µM] in assay [3]; 52.5% [4.25 µM] in [4]; 62.3% [4.25 µM] in assay [5]; 38.2% [4.25 µM] in assay [7]. Besides, the growth is 95.8% [4.25 µM] in [18]; 65.3% [4.25 µM] in assay [9]; 91.2% [4.25 µM] in [19]; 76.7% [4.25 µM] in assay [10]; 32.2% [4.25 µM] in [11]; 95.8% [4.25 µM] in [12]. In addition, the growth in [13] is 87.1% [4.25 µM]; in [14], 110% [4.25 µM]; in assay [20], 81.9% [4.25 µM]; in assay [16] it was 62.8% [4.25 µM]; in [17], 75.3% [4.25 µM].

Take `CCCCOc1ccc(S(=O)(=O)N2CCN(c3nccc(N4CCOCC4)n3)CC2)cc1`: the growth in assay [1] is 7.04% (active); in [2], 13.5%; in assay [4] it was 71.4%; in assay [5], 27.2%; in assay [6], 41.3%; in [7], 46.8%. For the same compound, the growth in [18] is -7.93% (active); in assay [8], -67.9% (active); in assay [9], 21.1%; in assay [19] it was 33.5%; in assay [10], 46.3%; in assay [11], 28.7%. The growth is 24.8% in [12]; 44.3% in [13]; 15.1% in assay [14]; 13.8% in [15]; -1.44% (active) in assay [20]; 49.8% in assay [16]. For the same compound, the growth in assay [17] is 24.2%.

For `Nc1nc(N)c2c(n1)NC(c1ccc(Cl)cc1)CC(c1ccc(Nc3nc(NCCO)nc(Nc4ccc(Cl)cc4)n3)cc1)=N2` (stereo not given), the growth is 1.91% (active) in assay [1]; -21.8% (active) in [2]; 17.2% in assay [4]; -35.6% (active) in assay [5]; 44.1% in assay [6]; 48.4% in [7]. Also, the growth in assay [18] is 91.2%; in assay [8] it was -90% (active); in assay [9] it was 103%; in assay [19], 54.2%; in [10], 76.1%; in assay [11] it was 56.6%. Further, the growth is 39.7% in assay [12]; 72.9% in [13]; 57.5% in assay [14]; 49.5% in assay [15]; 82.1% in assay [20]; 4.85% (active) in assay [16]. Also, the growth in [17] is 3.59% (active).

With `Oc1ccc(CSc2nnc(-c3cnccn3)n2-c2ccccc2)c2cccnc12`, the growth in assay [1] was 19.3%; in [2], 79.5%; in assay [4], 19.7%; in [5] it was 20.4%; in assay [6], 30%; in assay [7], -22.6% (active). Besides, the growth in [18] is 2.61% (active); in [8], 15.5%; in [9], 32.5%; in assay [19], 42.6%; in assay [10], 44%; in assay [11], 24.5%. Besides, the growth was 10.7% in assay [12]; 37.7% in [13]; 15.4% in [14]; 16.7% in assay [15]; 10.9% in [20]; 16.7% in [16]. Further, the growth in assay [17] was 21.3%.

With `O=C(/C=C1\C=CN(CCCCCCF)c2ccccc21)n1ccc2ccccc21`, the growth is 101% in assay [1]; 98.3% in assay [2]; 97.1% in [4]; 98.9% in assay [5]; 84.7% in assay [6]; 94.4% in assay [7]. Further, the growth is 76% in assay [18]; 101% in [8]; 106% in assay [9]; 111% in assay [19]; 79% in [10]; 90.5% in assay [11]. Besides, the growth is 71.5% in assay [12]; 115% in assay [13]; 97.4% in [14]; 86.5% in assay [15]; 96.3% in assay [20]; 96.1% in assay [16]. Moreover, the growth in [17] was 106%.

Source of the values: PubChem BioAssay (NCI).
